Results on 20 molecules are retold here after PubChem BioAssay (NCI).

Assay [1] in a line: NCI Yeast Anticancer Drug Screen. Data for the rad50 strain (AID 155).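 Also: 0% = growth of vehicle-only cultures of the same strain.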 The following applies: S. cerevisiae rad50 strain growth inhibition; at 50.0 µM; active compounds read high. The essentials:
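Inhibition values express reduced yeast growth in compound-treated cultures relative to vehicle-treated controls.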

Assay [2] is described as follows: NCI Yeast Anticancer Drug Screen. Data for the mec2-1 strain (AID 157). The following applies: S. cerevisiae mec2-1 strain, at 50.0 µM, active compounds read high. Put shortly: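 Cells of the genetically defined mec2-1 yeast strain are incubated with test compound. Inhibition of growth is calculated against vehicle-treated controls.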
Assay [3] can be described thus: NCI Yeast Anticancer Drug Screen. Data for the sgs1 mgt1 strain (AID 161).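 Also: 0% = growth of cultures given vehicle only.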 The following applies: S. cerevisiae sgs1 mgt1 strain, at 50.0 µM, active compounds read high. Put shortly:
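Inhibition of yeast growth, normalised to vehicle-treated controls, is reported for a strain bearing genetic alterations in DNA damage repair.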

Assay [4] is described as follows: NCI Yeast Anticancer Drug Screen. Data for the cln2 rad14 strain (AID 165).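 Also: 0% = growth equal to vehicle treated cultures.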 The following applies: S. cerevisiae cln2 rad14 strain, at 50.0 µM, active compounds read high. Put shortly: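 The screen exposed genetically defined yeast (cln2 rad14) to test compounds and scored growth inhibition relative to vehicle-treated controls.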
Assay [5] can be described thus: NCI Yeast Anticancer Drug Screen. Data for the bub3 strain (AID 167). The following applies: S. cerevisiae bub3 mutant strain, at 50.0 µM, active compounds read high. The essentials:
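Steps: expose the mutant yeast strain to compound; grow alongside vehicle-treated cultures; measure growth; express inhibition against the vehicle cultures.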

A short description of assay [6]: NCI Yeast Anticancer Drug Screen. Data for the mlh1 rad18 strain (AID 175). The following applies: S. cerevisiae mlh1 rad18 strain growth inhibition; at 50.0 µM; active compounds read high. The essentials:
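Compound-treated yeast growth, normalised to vehicle controls. Strain bears defined DNA repair mutations.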

The panel holds about 79,000 compounds, 15% with a hit somewhere; the sample as a whole holds those more often. Values without a mark were called inactive. The source made the active and inactive calls. Rule as the data show it: active = growth inhibition above about 70%; inactive = the rest.

Take `O=C(O)c1cc(N2C(=O)c3ccc4c5ccc6c7c(ccc(c8ccc(c3c48)C2=O)c75)C(=O)N(c2ccc(O)c(C(=O)O)c2)C6=O)ccc1O`: the growth inhibition is -8.4% in assay [1]; 10% in assay [2]; 3.2% in assay [3]; 34% in assay [4]; 1.65% in assay [5]; 26.3% in assay [6].

Regarding `CCOC(=O)c1c(SCCO)n(-c2ccccc2)c(=S)n(-c2ccccc2)c1=O`, the growth inhibition in assay [1] was -22.7%; in assay [2] it was -25.2%; in assay [3] it was -22.7%; in assay [4], 1.75%; in assay [5] it was -13.3%; in assay [6], -19.4%.

For `Cc1ncc(COP(=O)(O)O)c(C)c1O`, the growth inhibition was -15.7% in assay [1]; -10.1% in assay [2]; -33.5% in assay [3]; -33.6% in assay [4]; -31.3% in assay [5]; -13.6% in assay [6].

Consider `NC(=O)C1C2C=CC(O2)C1C(=O)O` (stereo not given), for which the growth inhibition in assay [1] is -26.6%; in assay [2], -12.9%; in assay [3], -10.3%; in assay [4], -23.6%; in assay [5], -1.9%; in assay [6], 5.4%.

Turning to `COc1ccccc1C1OC(C)C(C)O1` (stereo not given), the growth inhibition in assay [1] was -16.1%; in assay [2], -10.7%; in assay [3] it was -7.35%; in assay [4], 5.5%; in assay [5], -25.9%; in assay [6] it was -16.3%.

Regarding `CCOC1(C)OC2OC(COC(c3ccccc3)(c3ccccc3)c3ccccc3)C(OC(=O)c3ccccc3)C(OC(=O)c3ccccc3)C2O1` (stereo not given), the growth inhibition in assay [1] is -3.5%; in assay [2] it was 14%; in assay [3], 4.05%; in assay [4], -9.4%; in assay [5] it was -5.9%; in assay [6] it was 29.6%.

As for `O=C(O)c1nc2nc(Cl)c(Cl)nc2[nH]1`, the growth inhibition in assay [1] was -22.7%; in assay [2], -30.4%; in assay [3], -19.7%; in assay [4], 21.9%; in assay [5] it was -37.8%; in assay [6] it was 9.4%.

Turning to `C=CCOC(=O)C(F)(F)F`, the growth inhibition was 0.15% in assay [1]; -4.25% in assay [2]; -0.7% in assay [3]; 4.35% in assay [4]; 6.85% in assay [5]; -1.4% in assay [6].

As for `O=C(NNC(=O)c1ccccc1F)c1ccc2ccccc2c1`, the growth inhibition in assay [1] is -15.3%; in assay [2], -13.3%; in assay [3], -8.75%; in assay [4], -2.5%; in assay [5] it was -2.1%; in assay [6], -6.55%.

For the molecule `CN(C)c1nc(Oc2nc(N(C)C)nc(N(C)C)n2)nc(N(C)C)n1`, the growth inhibition in assay [1] was -21.8%; in assay [2], -26.6%; in assay [3] it was -30.9%; in assay [4], -8.5%; in assay [5], -21.4%; in assay [6], -31.9%.

On to `CN(C)C(=O)OC1CCCCC1`, for which the growth inhibition is -8.1% in assay [1]; -9.4% in assay [2]; -18.8% in assay [3]; -18.7% in assay [4]; -19.6% in assay [5]; -12.6% in assay [6].

`CC(=O)[C@H]1CC[C@H]2[C@@H]3CC=C4C=CCC[C@@H]4[C@H]3CC[C@]12C`: the growth inhibition was -14.1% in assay [1]; 20.1% in assay [2]; 22.9% in assay [3]; -52% in assay [4]; 18.8% in assay [5]; 24.4% in assay [6].

Regarding `Cc1ccc2c(c1)C(=O)C1(C2)Cc2ccc(C)cc2C1=O`, the growth inhibition in assay [1] is -53%; in assay [2] it was -45.9%; in assay [3], 4.05%; in assay [4], -3.45%; in assay [5], 5.45%; in assay [6], -24.9%.

As for `Cc1c(C)n(S(=O)(=O)c2ccccc2)c2ccccc12`, the growth inhibition is 20.6% in assay [1]; 10.4% in assay [2]; 21.4% in assay [3]; 27.9% in assay [4]; 13.2% in assay [5]; 27.4% in assay [6].

In the case of `CC(=O)Oc1cccc(O)c1`, the growth inhibition was -1.55% in assay [1]; -3.65% in assay [2]; -15.2% in assay [3]; -22.5% in assay [4]; -4.15% in assay [5]; 3% in assay [6].

Take `C=CC(=O)OCC(C)(C)COC(=O)C=C`: the growth inhibition in assay [1] is 3.3%; in assay [2] it was -34.5%; in assay [3] it was -16.7%; in assay [4], 16.1%; in assay [5], 19.8%; in assay [6], -12.6%.

On to `Cc1sc2nc3n(c(=O)c2c1C)N=C(c1ccc([N+](=O)[O-])cc1)CS3`, for which the growth inhibition was 9.15% in assay [1]; -14.9% in assay [2]; -10.1% in assay [3]; 24.1% in assay [4]; 7.2% in assay [5]; -8.1% in assay [6].

Regarding `O=C1N(CCN2CCC3(CC2)OCCO3)CCN1c1cc(Cl)cc(Cl)c1`, the growth inhibition in assay [1] was 56.9%; in assay [2], 25.4%; in assay [3] it was 51%; in assay [4], 34.3%; in assay [5], 24.6%; in assay [6], 37.8%.

On to `O=C1CCN2C=CC=CC2=N1`, for which the growth inhibition in assay [1] was -14.6%; in assay [2] it was -8.6%; in assay [3], 2.15%; in assay [4] it was -26.6%; in assay [5], -19%; in assay [6] it was 6.95%.

On to `O=C(CN1CCOCC1)Nc1ccc(S(=O)(=O)c2ccc([N+](=O)[O-])cc2)cc1`, for which the growth inhibition in assay [1] was 52.3%; in assay [2], 15%; in assay [3] it was 99.3% (active); in assay [4], 98.3% (active); in assay [5], 96.7% (active); in assay [6], 26.1%.
